Source: PubChem BioAssay (NCI)
The panel holds about 83,000 compounds, 20% with a hit somewhere; the sample as a whole holds those more often.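 The test compound was applied at a single concentration to cells in 96-well plates for 48 hours, and percent growth was recorded.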 Active and inactive are the calls of the source.

What follows are molecules tested on NCI-H322M lung (assay: NCI-60 one-dose screen, 48 h (100 = growth as untreated, 0 = no growth, -100 = all killed)). Conditions: 10 µM unless noted.
Description: Growth inhibition of the NCI-H322M human Non-Small Cell Lung tumor cell line is measured as a screen for anti-cancer activity. Cells are grown in 96 well plates and exposed to the test compound for 48 hours. Compounds are tested at a single concentration, which is 10^-5 M for most compounds. The reported endpoint is percent growth (GI% or GIPRCNT), where numbers from 0 - 100% represent growth inhibition, and numbers from -100% - 0 represent cell death. For example, a value of 40 represents 60% growth inhibition. A value of 0 means no net growth occurred over the course of the experiment. A value of -40 indicates 40% of cells at the beginning of the experiment died by the end of the experiment. A value of -100 means all cells are dead at the end of the experiment.
NCI-60 Human Tumor Cell Lines Screen was performed using the standard one-dose NCI protocol, which is described in more detail at https://dtp.cancer.gov/discovery_development/nci-60/default.htm.
Compounds with GIPRCNT values below 10 were considered active. Activity score was based on GIPRCNT using the following formula: […]
Score is 0 for GIPRCNT values of 100 or above, 50 for GIPRCNT values of 0, and 100 for GIPRCNT values of -100.
In the case of `CCC[CH2][Sn]([CH2]CCC)([CH2]CCC)[O]C(=O)c1ccc(Cl)cc1Cl`, the growth is reported as -86.5% (active). With `CSc1ccccc1NP1(=O)OCC(C)([N+](=O)[O-])CO1` (stereo not given) the growth was 126% (inactive). With `CO[C@@H]([CH2][Hg][S]C#N)[C@@H]([CH2][Hg][S]C#N)OC` the growth was 101% (inactive). For `CN=C(NN)NN`, the growth was 114% (inactive). `O=S(=O)(Cl)c1ccccc1` (tested in a mixture with another compound) was tested, and the growth was 102% (inactive). `CC(=O)C1C(=O)N(C)C(=O)N(C)C1=O` was tested, and the growth was 107% (inactive). In the case of `N#[N+]c1cnc([O-])[nH]c1=O`, the growth is reported as 98.9% (inactive). With `Clc1ccc(SSC(Cl)(Cl)Cl)cc1` the growth was 112% (inactive). With `COc1c(O)c2c3c(c1OC)-c1ccccc1CC3N(C)CC2` (stereo not given) the growth was 96.1% (inactive). `O=C1NC(=S)NC(=O)C1=Cc1ccccc1` was tested, and the growth was 119% (inactive). In the case of `CCN1CC2(CN(CC)C1=S)C(=O)NC(=O)NC2=O`, the growth is reported as 107% (inactive). In the case of `COC[CH2][Hg][C]#[C][Hg][CH2]COC`, the growth is reported as 116% (inactive). For `CC(C)(O)/C=C/C(=O)[C@](C)(O)[C@H]1[C@H](O)C[C@@]2(C)[C@@H]3CC=C4[C@@H](C=C(O)C(=O)C4(C)C)[C@]3(C)C(=O)C[C@]12C`, the growth was -20.1% (active). For `CCOC(=O)c1cnc(SCc2ccc(Cl)c(Cl)c2)nc1N1CC1`, the growth was 69.7% (inactive). For `CC1(C)N=C(N)N=C(N)N1c1ccc(CCC(=O)Nc2cccc(S(=O)(=O)F)c2)cc1`, the growth was 79% (inactive). `CC(=O)O[C@H]1CC[C@H]2[C@@H]3CC[C@H]4CC=C(C)C[C@]4(C)[C@H]3CC[C@]12C` was tested, and the growth was 104% (inactive). In the case of `O=S(=O)(c1ccc(Cl)cc1)C(Cl)(Cl)Cl`, the growth is reported as 75.2% (inactive). In the case of `CC(CC(C#N)(c1ccccc1)c1ccccc1)N1CCOCC1` (stereo not given), the growth is reported as 107% (inactive). `O=C(c1cccs1)C1NO[N+]([O-])=C1c1cccs1` (stereo not given) was tested, and the growth was 110% (inactive). With `Nc1ccc([N+](=O)[O-])c2c1Oc1ccccc1O2` the growth was 93.9% (inactive). In the case of `NC(=O)SCC(=O)Nc1ccc([As](=O)(O)O)cc1`, the growth is reported as 123% (inactive). In the case of `FC(F)=C(F)c1ccccc1`, the growth is reported as 104% (inactive). `Oc1ccc(O)c2c1C1(Cl)C(Cl)=C(Cl)C2(Cl)C1(Cl)Cl` was tested, and the growth was 33.1% (inactive). For `CC1(C)N=C(N)N=C(N)N1c1ccc(OCCCCNC(=O)c2ccc(S(=O)(=O)F)cc2)c(Cl)c1`, the growth was 55.5% (inactive). With `COc1ccc(C(c2ccc(OC)cc2)C(Cl)(Cl)Cl)cc1` the growth was 106% (inactive). With `O=c1cc[nH]c(=O)o1` the growth was 105% (inactive). `COc1cc[c]([Hg][Cl])cc1` was tested, and the growth was 99.1% (inactive). `CCCCN(CCCC)CC(O)c1ccccc1` (stereo not given) was tested, and the growth was 105% (inactive). `CC(=O)Nc1ccc(Cc2ccc(NC(C)=O)cc2)cc1` was tested, and the growth was 108% (inactive). For `N#CC1=C(N)Oc2cc3c(cc2C1c1cccs1)OCO3` (stereo not given), the growth was 40.5% (inactive). For `OC1(c2ccccc2F)c2ccccc2C2=NCCN21` (stereo not given), the growth was 97.2% (inactive). For `CN1CC2CCC(C1)C2=O`, the growth was 88.4% (inactive). With `Cc1cc(NC(=O)CCc2ccc(N3C(N)=NC(N)=NC3(C)C)cc2)ccc1S(=O)(=O)F` the growth was 29.7% (inactive). With `N#C[Se]CCN1C(=O)C2C(C1=O)[C@H]1C=C[C@@H]2S1` (stereo not given in full) the growth was -1.58% (active). With `CN1CCN(C(=O)COc2ccc(/C=C3\CC4C5CC=C6CC(Cl)CCC6(C)C5CCC4(C)C3=O)cc2)CC1` (stereo not given) the growth was 85.7% (inactive). With `C[C@@H]1CC[C@@H]2[C@@H]1[C@H](OC(=O)/C=C/C1CCCCC1)[C@]1(C3CCCCC3)C[C@@H](OC(=O)CO)[C@@]2(C)O1` the growth was 85.6% (inactive). `COc1cc(/C=C\c2cc(OC)c(OC)c(OC)c2)cc(N/C=C\C(=O)c2ccc(OC(F)(F)F)cc2)c1OC` was tested, and the growth was 42.4% (inactive). `COc1cc(C2(C#N)CCN(C)CC2)cc(OC)c1OC` was tested, and the growth was 129% (inactive). With `O=[N+]([O-])c1ccc(/C=C/C=C/c2ccc(S(=O)(=O)F)cc2)c(Cl)c1` the growth was 94.7% (inactive). In the case of `O=C(CC1(O)C(=O)Nc2ccc(F)cc21)c1ccc(C(=O)NCC2CCC3(CC2)OOC2(CCCCC2)OO3)cc1` (stereo not given), the growth is reported as 94.6% (inactive).
